In PubChem BioAssay (NCATS):
A number with no mark means an inactive call. The rule behind the calls is not given here.

system: HIV-1 nucleocapsid protein NCp7 (binding to TG oligonucleotide); assay: HIV Nucleocapsid (AID 346); settings: HIV-1 NC / fluorescein-TGTGTGTG probe, fluorescence polarization;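 note: potency is for inhibitors that block NC binding and lower polarization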
Method in brief: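 Reagents dispensed (10 nM TG4xF, 100 nM HIV-1 NC), plates spun, compounds pin-transferred, then incubated 1 hr at room temperature before FP imaging. Buffer: Hepes pH 7.5, 250mM NaCl, 1uM ZnCl2, 100 uM TCEP, 5 mM 2-mercaptoethanol.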
Potency is the fitted concentration of half-maximal effect.

SMILES | Potency [µM]
Cc1cnc(CNc2ncncc2-c2ccoc2)cn1 | > 20
CCNc1ncc2nc(-c3cccc(C#N)c3)c(=O)n(C)c2n1 | > 20
O=C(c1ccncc1)N1CCC2(CCCN(c3ccncc3)C2)CC1 | > 20
COCC(=O)N1CCC2(CCCN(Cc3cc(C(F)(F)F)cc(C(F)(F)F)c3)C2)CC1 | > 20
COCCn1c(=O)cnc2cnc(OC)nc21 | > 20
COc1ccc(C(=O)N2CCC3(CCN(Cc4ccccc4OC)CC3)CC2)cc1 | > 20
O=C(c1ccncc1)N1CCC[C@@]2(CCN(Cc3cc(C(F)(F)F)cc(C(F)(F)F)c3)C2)C1 | > 20
COc1cccc(-c2ccc3ncnc(Nc4ccccc4)c3c2)c1 | > 20
O=c1c(-c2ccc(F)cc2)nc2cnc(Oc3ccccc3)nc2n1C1CC1 | > 20
c1cncc(-c2nc(N3CCNCC3)c3ccccc3n2)c1 | > 20
CN(C)Cc1ccccc1-c1cncnc1NCc1cccnc1 | > 20
Cn1cc(-c2nc3cncnc3n(Cc3ccccc3Cl)c2=O)c2ccccc21 | > 20
COc1ccc(-c2nc3cnc(N4CCNCC4)nc3n(C3CC3)c2=O)cc1 | > 20
COc1ccc(C(=O)N2CCC3(CCN(Cc4ccc(C#N)cc4)CC3)CC2)cc1 | > 20
Cc1cnc(CNc2ncncc2-c2ccccc2CN(C)C)cn1 | > 20
O=C(c1csnn1)N1CCC[C@@]2(CCN(c3ncccn3)C2)C1 | > 20
COc1cccc(Cn2c(=O)c(-c3ccc(F)cc3)nc3cnc(N4CCNCC4)nc32)c1 | > 20
COc1ccc(NC(=O)N2CC[C@@]3(CCCN(C(=O)c4ccc(OC)cc4)C3)C2)cc1 | > 20
COc1ccc(C(=O)N2CCC3(CCN(Cc4nccs4)CC3)CC2)cc1 | > 20
Cc1cnc(CNc2ncnc3ccc(-c4ccccc4Cl)cc23)cn1 | > 20

SMILES | Potency [µM]
c1ccc(-c2ccc(N3CC4(CCNCC4)C3)cc2)cc1 | > 20
COc1ncc2nc(-c3ccc(F)cc3)c(=O)n(C)c2n1 | > 20
CS(=O)(=O)N1CCC2(CC1)CN(Cc1ccccc1)C2 | > 20
Cc1ccccc1-c1cc(N(C)Cc2ccco2)ncn1 | > 20
c1cncc(-c2cncnc2-n2ccnc2)c1 | > 20
COc1ccc(-n2c(=O)c(-c3ccc(F)cc3)nc3cncnc32)cc1 | > 20
O=C(O)C1CCN(c2ncnc3ccc(-c4ccccc4C(F)(F)F)cc23)CC1 | > 20
COc1ccc(-n2c(=O)cnc3cnc(OC)nc32)cc1 | > 20
CN(C)C(=O)c1ccc(-c2cc(Nc3ccccc3)ncn2)cc1 | > 20
O=C(c1ccncc1)N1CCC2(CC1)CCN(c1ccc(-c3ccccc3)cc1)CC2 | > 20
CN1CCN(c2cc(-c3ccccc3Cl)ncn2)CC1 | > 20
COc1cccc(Cn2c(=O)c(-c3cc(F)cc(F)c3)nc3cncnc32)c1 | > 20
CC(=O)N1CCC2(CCCN(c3ccncc3)C2)CC1 | > 20
COc1cccc(-c2cncnc2NC2CCNCC2)c1 | > 20
O=C(Oc1ccccc1)N1CCC[C@@]2(CCN(c3ccncc3)C2)C1 | > 20
CCNc1ncc2nc(-c3cc(F)cc(F)c3)c(=O)n(Cc3cccs3)c2n1 | > 20
COc1ccc(C(=O)N2CCC3(CCCN(Cc4ccc(C#N)cc4)C3)CC2)cc1 | > 20
COc1ccc(CNc2ccnc(-c3ccoc3)n2)c(OC)c1 | > 20
COc1ccc(Oc2ncc3nc(-c4ccccc4)c(=O)n(C[C@H]4CCCO4)c3n2)cc1 | > 20
